# Results filed as inconclusive are left out. A number with no mark means an inactive call. Calls of active or inactive are those of the source. Calls come from the whole dose curve; as a rule, active = well fitted curve in the direction sought with a large enough effect; inconclusive = small, poorly fitted or top-dose-only effect, or another doubt; inactive = no such curve, though single readings can be large; an effect the other way counts as inactive or inconclusive.
# What was measured:
# [1] = Quantitative High-Throughput drug screen in 47 multiple myeloma cell lines against the NCATS MIPE library collection: KMS20_JCRB cell viability assay (AID 1918973); note: nearly all actives have a fitted effect of over 45% in size
# In short: (§1)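 Luminescent ATP measurement with CellTiter-Glo gives viability, scaled between DMSO-only wells (100%) and media-only wells (0%). Cells, 500 per well, faced library compounds for 48 hours at 37C.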
# [2] = Quantitative High-Throughput drug screen in 47 multiple myeloma cell lines against the NCATS MIPE library collection: NCIH929_DSMZ cell viability assay (AID 1918978); note: nearly all actives have a fitted effect of over 35% in size
# In short: (§2)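 qHTS format: cells plated (500/well), pin-dosed with MIPE 4.0 compounds, kept 48 h at 37 °C. Readout was CellTiter-Glo luminescence, median RLU.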
# [3] = Quantitative High-Throughput drug screen in 47 multiple myeloma cell lines against the NCATS MIPE library collection: OCIMY1_PLB cell viability assay (AID 1918979); note: nearly all actives have a fitted effect of over 35% in size
# In short: as §2
# [4] = Quantitative High-Throughput drug screen in 47 multiple myeloma cell lines against the NCATS MIPE library collection: MM1R_ATCC cell viability assay (AID 1918981); note: nearly all actives have a fitted effect of over 35% in size
# In short: as §2
# [5] = Quantitative High-Throughput drug screen in 47 multiple myeloma cell lines against the NCATS MIPE library collection: KMS26_JCRB cell viability assay (AID 1918975); note: nearly all actives have a fitted effect of over 45% in size
# In short: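 CellTiter-Glo luminescence (ATP) after 48 h compound exposure, 37C/5% CO2; 500 cells/well; MIPE 4.0 approved/investigational drugs pinned in; DMSO = 100%, media only = 0% viability.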
# [6] = Quantitative High-Throughput drug screen in 47 multiple myeloma cell lines against the NCATS MIPE library collection: MOLP8_DSMZ cell viability assay (AID 1918977); note: nearly all actives have a fitted effect of over 45% in size
# In short: as §2
# [7] = Quantitative High-Throughput drug screen in 47 multiple myeloma cell lines against the NCATS MIPE library collection: MM1S_ATCC cell viability assay (AID 1918980); note: nearly all actives have a fitted effect of over 45% in size
# In short: as §2
# [8] = Quantitative High-Throughput drug screen in 47 multiple myeloma cell lines against the NCATS MIPE library collection: MMM1_PLB cell viability assay (AID 1918976); note: nearly all actives have a fitted effect of over 35% in size
# In short: as §2
# [9] = Quantitative High-Throughput drug screen in 47 multiple myeloma cell lines against the NCATS MIPE library collection: KMS21BM_JCRB cell viability assay (AID 1918974); conditions: ATP luminescence, 48 h; viability: at 45.8 µM (top of the series) unless noted
# In short: as §1
# Potency is the fitted concentration of half-maximal effect.
smiles,measurement,setting,value
CS(=O)(=O)c1ccc(-c2cnc(N)c(C(=O)Nc3ccccc3)n2)cc1,Potency,[1],inactive
same,Potency,[2],inactive
same,Potency,[3],inactive
same,Potency,[4],5.26 µM (active)
Nc1nc(NCCNc2ncc(-n3ccnc3)c(-c3ccc(Cl)cc3Cl)n2)ccc1[N+](=O)[O-],Potency,[1],9.35 µM (active)
same,Potency,[5],16.6 µM (active)
same,Potency,[6],16.6 µM (active)
same,Potency,[2],1.18 µM (active)
same,Potency,[7],2.35 µM (active)
same,Potency,[4],16.6 µM (active)
CC1(C)CC(=O)c2c(C(F)(F)F)nn(-c3ccc(C(N)=O)c(NC4CCC(OC(=O)CN)CC4)c3)c2C1 (stereo not given),Potency,[1],0.148 µM (active)
same,Potency,[8],0.418 µM (active)
same,Potency,[6],0.148 µM (active)
same,Potency,[2],0.148 µM (active)
same,Potency,[3],0.469 µM (active)
same,Potency,[4],0.209 µM (active)
Cc1coc2c1C(=O)C(=O)c1c-2ccc2c1CCCC2(C)C,Potency,[1],9.35 µM (active)
same,Potency,[5],2.96 µM (active)
same,Potency,[2],13.2 µM (active)
same,Potency,[3],16.6 µM (active)
same,Potency,[4],18.7 µM (active)
Cc1c(CN2CCN(S(C)(=O)=O)CC2)sc2c(N3CCOCC3)nc(-c3cnc(N)nc3)nc12,Potency,[1],0.0372 µM (active)
same,Potency,[5],0.187 µM (active)
same,Potency,[8],0.0235 µM (active)
same,Potency,[2],0.0053 µM (active)
same,Potency,[3],0.0418 µM (active)
same,Potency,[7],0.0132 µM (active)
same,Potency,[4],0.0264 µM (active)
COc1cc(=C2C=c3ccccc3=N2)[nH]c1=Cc1[nH]c(C)cc1C,Potency,[1],7.43 µM (active)
same,Potency,[5],2.35 µM (active)
same,Potency,[6],0.469 µM (active)
same,Potency,[2],5.26 µM (active)
same,Potency,[3],3.72 µM (active)
same,Potency,[7],4.18 µM (active)
same,Potency,[4],1.05 µM (active)
Cc1cn2c(-c3cn[nH]c3)cnc2c(Nc2ccc(C(=O)N3CCNCC3)cc2F)n1,Potency,[1],18.7 µM (active)
same,Potency,[5],16.6 µM (active)
same,Potency,[2],8.33 µM (active)
same,Potency,[7],4.69 µM (active)
same,Potency,[4],20.9 µM (active)
COc1ccc(-c2cc3c(C)nc(N)nc3n(C3CCC(OCCO)CC3)c2=O)cn1 (stereo not given),Potency,[1],0.0264 µM (active)
same,Potency,[5],0.148 µM (active)
same,Potency,[8],0.0148 µM (active)
same,Potency,[6],0.0372 µM (active)
same,Potency,[2],0.0093 µM (active)
same,Potency,[7],0.0372 µM (active)
same,Potency,[4],0.0148 µM (active)
CC=C1NC(=O)[C@H]2CSSCCC=C[C@H](CC(=O)N[C@H](C(C)C)C(=O)N2)OC(=O)[C@H](C(C)C)NC1=O,Potency,[1],0.0209 µM (active)
same,Potency,[8],0.935 µM (active)
same,Potency,[6],0.0132 µM (active)
same,Potency,[2],0.0526 µM (active)
same,Potency,[3],0.118 µM (active)
same,Potency,[7],0.0332 µM (active)
same,Potency,[4],0.0166 µM (active)
C=CC(=O)Nc1cccc(Oc2nc(Nc3ccc(N4CCN(C)CC4)cc3OC)ncc2Cl)c1,Potency,[3],20.9 µM (active)
COc1ccc(CC2c3cc(OC)c(OC)cc3CC[N+]2(C)CCC(=O)OCCCCCOC(=O)CC[N+]2(C)CCc3cc(OC)c(OC)cc3C2Cc2ccc(OC)c(OC)c2)cc1OC (stereo not given),viability (% of DMSO),[5],102% [at 5.15 µM]
Nc1ccc(C(=O)c2cc3c(ccc4ccccc43)[nH]2)cc1,Potency,[8],6.62 µM (active)
same,Potency,[2],18.7 µM (active)
COc1ccc2c(OCc3nnc4ccc(-c5ccccc5)nn34)ccnc2c1,Potency,[8],inactive
same,Potency,[2],inactive
same,Potency,[3],inactive
same,Potency,[7],inactive
same,Potency,[4],inactive
Cc1ccc2nc(NC(=O)CSc3nc4c(c(=O)n3-c3ccccc3)SCC4)sc2c1,Potency,[9],11.8 µM (active)
same,Potency,[5],23.5 µM (active)
same,Potency,[7],13.2 µM (active)
Cc1cnc(-c2cnc(NCCNc3ccc(C#N)cn3)nc2-c2ccc(Cl)cc2Cl)[nH]1,Potency,[2],10.5 µM (active)
CC(O)C1C(=O)N2C(C(=O)O)=C(SC3CNC(C(=O)N(C)C)C3)C(C)C12 (stereo not given),Potency,[2],inactive
Cc1[nH]c2ccccc2c1CCNCc1ccc(C=CC(=O)NO)cc1,Potency,[5],0.0662 µM (active)
same,Potency,[6],0.0526 µM (active)
same,Potency,[2],0.0526 µM (active)
same,Potency,[7],0.0743 µM (active)
same,Potency,[4],0.0296 µM (active)
C[C@@H]1CN(CC(=O)Nc2ccc3c(c2)Cc2cccc(-c4cc(=O)cc(N5CCOCC5)o4)c2S3)C[C@H](C)O1,Potency,[5],20.9 µM (active)
same,Potency,[2],5.9 µM (active)
same,Potency,[4],16.6 µM (active)
COc1cc(-c2nn(C3CCC(N4CCN(C(C)=O)CC4)CC3)c3ncnc(N)c23)ccc1NC(=O)c1cc2ccccc2n1C (stereo not given),Potency,[5],14.8 µM (active)
same,Potency,[8],16.6 µM (active)
same,Potency,[6],10.5 µM (active)
same,Potency,[3],7.43 µM (active)
same,Potency,[7],5.9 µM (active)
CCC[C@H](NC(=O)C(C#N)=Cc1cccc(Br)n1)c1ccccc1,Potency,[8],2.96 µM (active)
same,Potency,[6],1.48 µM (active)
same,Potency,[2],1.05 µM (active)
same,Potency,[4],1.66 µM (active)
CCOC(=O)C1=C(C)NC2=C(C(=O)CC(C)(C)C2)C1c1ccc(-c2ccccc2)cc1 (stereo not given),Potency,[5],16.6 µM (active)
same,Potency,[8],23.5 µM (active)
same,Potency,[6],16.6 µM (active)
same,Potency,[2],20.9 µM (active)
same,Potency,[7],23.5 µM (active)
Cc1ccc(S(=O)(=O)Nc2cc(Cl)ccc2C(=O)Nc2nc(-c3ccccc3)cs2)cc1,Potency,[5],18.7 µM (active)
same,Potency,[6],20.9 µM (active)
same,Potency,[7],14.8 µM (active)
CN[C@H]1CCc2cc(OC)c(OC)c(OC)c2-c2ccc(OC)c(=O)cc21,Potency,[5],0.0148 µM (active)
same,Potency,[8],0.0105 µM (active)
same,Potency,[6],0.0235 µM (active)
same,Potency,[2],0.0235 µM (active)
same,Potency,[4],0.0066 µM (active)
O=C(O)C1(Cc2cccc(Nc3nccs3)n2)CCC(Oc2cccc(Cl)c2F)CC1 (stereo not given),Potency,[9],0.0235 µM (active)
same,Potency,[2],inactive
same,Potency,[3],inactive
same,Potency,[7],0.332 µM (active)
same,Potency,[4],0.469 µM (active)
O=C(O)c1ccc2cc(-c3ccc(O)c(C45CC6CC(CC(C6)C4)C5)c3)ccc2c1,Potency,[8],18.7 µM (active)
same,Potency,[6],1.32 µM (active)
same,Potency,[3],16.6 µM (active)
same,Potency,[7],1.32 µM (active)
O=C(O)CO.[NH2-].[NH2-].[Pt+2],Potency,[5],inactive
same,Potency,[3],inactive
CN(C)CC(C)(C)CNc1nn2c(-c3ccccc3)nnc2cc1C1CCC1,Potency,[7],0.166 µM (active)
O=C(O)Cn1nnc(-c2cc(N3CCC(Oc4cc(F)ccc4Br)CC3)no2)n1,Potency,[6],inactive
same,Potency,[2],inactive
same,Potency,[7],8.33 µM (active)
same,Potency,[4],inactive
COc1ccc(CC2SC(=O)NC2=O)cc1C(=O)NCc1ccc(C(F)(F)F)cc1 (stereo not given),Potency,[6],inactive
same,Potency,[2],inactive
O=C1CCC[C@@H]2[C@H]3CCC[N+]4([O-])CCC[C@@H](CN12)[C@@H]34 (stereo not given in full),viability,[9],154% (active)
same,Potency,[2],inactive
same,Potency,[3],inactive
Clc1cccc(-n2nnnc2NCc2ccccc2Oc2ccccn2)c1Cl,Potency,[2],inactive
same,Potency,[3],inactive
same,Potency,[7],inactive
CC(C)(C)NC(=O)[C@H]1CN(Cc2cccnc2)CCN1C[C@@H](O)C[C@@H](Cc1ccccc1)C(=O)N[C@H]1c2ccccc2C[C@H]1O,Potency,[5],20.9 µM (active)
same,Potency,[4],26.4 µM (active)
COc1ccc(-n2nc(C(N)=O)c3c2C(=O)N(c2ccc(N4CCCCC4=O)cc2)CC3)cc1,Potency,[2],inactive
same,Potency,[3],inactive
same,Potency,[4],inactive
C1Cc2[nH]nc(-c3nn[nH]n3)c2C1,Potency,[2],inactive
same,Potency,[7],inactive
NC(=O)c1cccc2cn(-c3ccc([C@@H]4CCCNC4)cc3)nc12,Potency,[6],inactive
same,Potency,[2],20.9 µM (active)
C[C@@H](Oc1cc(-n2cnc3ccc(CN4CCN(C)CC4)cc32)sc1C(N)=O)c1ccccc1C(F)(F)F,Potency,[5],5.26 µM (active)
same,Potency,[8],16.6 µM (active)
same,Potency,[2],20.9 µM (active)
same,Potency,[7],2.35 µM (active)
same,Potency,[4],0.059 µM (active)
CNC(=O)c1ccc(-c2cnc3ncc(Cc4ccc5ncccc5c4)n3n2)cc1F,Potency,[5],inactive
same,Potency,[2],inactive
same,Potency,[3],inactive
CC[C@H](CO)Nc1nc(NCc2ccccc2)c2ncn(C(C)C)c2n1,Potency,[9],4.18 µM (active)
same,Potency,[5],33.2 µM (active)
same,Potency,[2],10.5 µM (active)
same,Potency,[7],20.9 µM (active)
same,Potency,[4],26.4 µM (active)
CC1COC2(CCN(c3nc(=O)c4cc(C(F)(F)F)cc([N+](=O)[O-])c4s3)CC2)O1 (stereo not given),Potency,[6],inactive
same,Potency,[2],inactive
same,Potency,[3],inactive
same,Potency,[4],inactive
CCCn1c(=O)c2[nH]c(-c3cnn(Cc4cccc(C(F)(F)F)c4)c3)nc2n(CC)c1=O,Potency,[8],13.2 µM (active)
same,Potency,[6],5.9 µM (active)
same,Potency,[2],inactive
Nc1nc(-c2nn(Cc3ccccc3F)c3ncccc23)nc(N)c1N1CCOCC1,Potency,[5],inactive
same,Potency,[6],inactive
same,Potency,[7],inactive
COc1cccc(Nc2c(C(N)=O)cnc3c(C)cc(S(=O)(=O)c4cccc(C(=O)N(C)C)c4)cc23)c1,Potency,[2],inactive

# From PubChem BioAssay (NCATS)
